# Source: the supplement of paper PMC6555819
# Legend:
# Test in all cases: PBM binding z-score (relative to random genomic background probes); higher = stronger binding; sequences stand for … in GC…GCGATTGACAGCGTAGAATGAAGG
# [1] = test system: RARb homodimer (NR concentration 270 nM)
# Outline: (§1)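 Probes were double-stranded and carried 34-nt variable regions with direct-repeat seeds, single-nucleotide variants, half-site ablations and random human genomic background sequences, printed on custom Agilent 4×180K protein-binding microarrays. Arrays were incubated 1 h with ligand-free nuclear receptor dimers in PBS pH 7.4, 2% milk, 0.02% Triton X-100, 1 mM DTT, 0.2 mg/mL BSA and 0.4 mg/ml salmon testes DNA. Antibodies against each partner (one per run) detected binding, and scanned fluorescence was regression-normalized. Binding z-scores use the random background probes as reference.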
# [2] = test system: RARg:RXRa (NR concentration 270 nM, RXRa partner concentration 90 nM)
# Outline: as §1
# [3] = test system: RARg homodimer (NR concentration 270 nM)
# Outline: as §1
# [4] = test system: RXRa DBDmut IVT, anti-RXR (DBD mutation: RXRa K156A/R161A, NR concentration 90 nM)
# Outline: as §1
# [5] = test system: RXRa homodimer (NR concentration 180 nM)
# Outline: as §1
# [6] = test system: THRa:RXRa (NR concentration 90 nM, RXRa partner concentration 90 nM)
# Outline: as §1
# [7] = test system: THRa homodimer (NR concentration 90 nM)
# Outline: as §1
# [8] = test system: VDR:RXRa (NR concentration 270 nM, RXRa partner concentration 90 nM)
# Outline: as §1
# [9] = test system: VDR homodimer (NR concentration 270 nM)
# Outline: as §1
Sequence,PBM binding z-score [1],PBM binding z-score [2],PBM binding z-score [3],PBM binding z-score [4],PBM binding z-score [5],PBM binding z-score [6],PBM binding z-score [7],PBM binding z-score [8],PBM binding z-score [9]
CCTACTGGGCCAAAGATCATTGATTCCAATGCTC,-0.626,0.0876,-0.132,-0.275,0.0908,-0.415,-0.657,-0.31,-0.324
TCGAGTAGGTTAACAATGGGGCATTCAGCTTTCT,0.737,1.49,0.51,0.509,0.809,0.284,-0.587,0.406,-0.182
ATATATAGGTTAGCTGGGGTCATTCAGACTAGGC,3.92,4.47,3.4,2.09,5.55,5.15,3.63,6.61,5.64
TGTCAAGGTTCAAAGGTAACGTAAGTATCCACAC,1.99,4.38,3.11,4.37,6.08,3.12,-0.0609,4.59,4.49
TCTTGTAGATCAACAGTAGGTTAAGAAAGATCGA,-0.123,0.314,0.0764,0.88,0.463,0.12,-0.482,0.333,-0.281
CAGCCTAGGTTAGGGCCAGTATAGGAGGAACGTT,0.216,0.0888,0.349,-0.851,0.0782,-0.0554,-0.75,-0.611,-0.636
TAGCCTACGTCATTGGGCCAGTATAGTACGCATC,-0.397,-0.281,-0.0336,-0.739,-0.232,-0.688,-0.62,-0.617,-0.718
CAAACTAGGTCACCGGAAGGTCACAGTCCGCATG,5.72,8.31,7.76,2.19,6.67,4.49,3.69,5.64,3.04
GCTGCTATGTCAACTGATGGTCAGCTAAAGCTCG,0.659,0.506,0.101,0.137,-0.00112,-0.0819,-1.13,-0.38,-0.702
GCGACTGGGGCAAGGCAGGTTACCATAAGGTTGG,1.16,0.436,0.635,-1.16,0.144,2.41,0.0224,-0.166,-0.42
CCTAACGGGTCACTCCAGGTTATAGCATCGGAGT,2.75,3.8,3.98,1.23,3.26,4.85,0.619,3.7,1.5
ATCTCTAGTTAAGACTCAGTTCAGTGAAGAACGC,0.624,0.145,0.575,0.575,0.126,0.594,0.6,1.2,1.67
GCGACTGGGGCATCAGCAGGGTACCATAACTTAA,0.489,0.0941,0.0483,-0.313,-0.0228,0.147,-0.7,-0.459,-0.477
ATATGTAGGTTAGCTGGGGGCATTCAGACTAGGC,2.15,2.32,2.43,1.71,1.67,4.62,1.84,4.08,2.94
TTACCAAGGTGAGCTGAGGACGTTGATCCAACTC,0.308,0.112,0.436,-0.741,-0.041,4.53,1.6,0.98,-0.0863
CGTCCCAGGTCAAAGGTCAGTGAAGAGATGACGG,5.2,7.98,7.02,2.62,9.93,4.99,2.8,6.07,2.7
CCTGCTAGGTCAATGGTCAGCTATAGCAGCTCGC,3.2,3.54,4.59,1.75,2.21,2.26,0.61,0.921,0.24
ACAGACAGGTGAGTGAGGGTAACTCAGCTGGACG,0.68,0.525,0.533,-0.362,0.572,1.63,0.184,2,0.0737

Sequence,PBM binding z-score [1],PBM binding z-score [2],PBM binding z-score [3],PBM binding z-score [4],PBM binding z-score [5],PBM binding z-score [6],PBM binding z-score [7],PBM binding z-score [8],PBM binding z-score [9]
GATACAGGGTCAGCTAGACGCCAGAGTATGGAAA,2.32,4.41,4.12,0.957,4.21,2.43,0.221,2.29,0.722
GGAACGAGGCCAAGTTGATAGCAGAGTTTGATGG,0.533,0.334,1.03,1.18,-0.0996,0.407,-0.535,-0.548,0.778
CCTACTGGGCCAAAAAGGTCATTAATGCCGATAA,4.32,4.16,3.68,0.627,4.26,2.91,0.449,4.53,2.2
TCTGCTACGTCAACGATGGTCAGCTAATCTGCTA,-0.67,-0.316,-0.0659,0.0473,-0.261,-0.616,-0.92,-0.548,-1.61
CCTACTGGGCCAAGGTCACTGATCAGTCAAAGCA,3.91,4.17,4.29,0.302,3.92,3.6,2.65,2.92,2
CCGACTCGGGCATAAGGTTACCATAAGCCAGCCC,1.44,1.47,0.909,-0.288,0.905,2.09,0.96,-0.121,-0.223
TAGCCTAGGTCATTGGGACAGTATAGTACGCATC,2.92,3.97,4.51,1.52,3.13,2.95,1.14,2.35,1.44
TCAGACAGGAGAAGGTAACTCAGGTACGCAGTCG,-0.2,0.286,0.356,1.23,0.47,0.913,0.177,0.714,-0.0806
CCTGCTAGGCCATGGTCAGCTAATCTACAGTATG,0.329,-0.00744,0.586,0.152,-0.245,-0.0916,-0.719,-0.543,-0.711
GCGACTGGGGCAGAGCAGGTTACCATAAGGTTGG,0.826,0.0864,0.288,-0.613,0.225,1.64,-0.115,-0.508,-0.654
CCCACTGGGGCAAGGTTACCATAACGCACAGCCA,1.4,1.18,1.2,-1.3,1.09,1.23,0.178,0.132,-0.227
ACTATTAGTTGACTTAGGGCAACCAATACGACGC,1.15,0.838,0.945,0.699,0.621,1.66,0.216,0.354,0.251
CCTATTAGTTGACCTTAAGGGCAACCGAAGCTCG,4.16,4.56,3.45,1.41,4.9,4.36,5.34,3.66,2.12
TCATATATGTAAAGGTGAAAGTCGAACGATATGA,1.45,1.45,1.16,0.622,2.19,1.19,-0.594,1.17,0.112
CCTAGGAGGCCAATCTGGGTCACTCAAGGCTTGA,2.69,1.66,2.12,-0.07,1.19,4.21,0.462,1.21,0.0459
CATAAAGGGTCAGCTAGGCCAGAGTAGGGACGGC,4.09,5.41,6.23,1.52,4.42,2.65,0.204,4.05,0.783
CGATCTAGGTCATTGACAGGACAGTGAATAGTAA,2.8,4.48,4.41,2.67,2.41,3.11,1.21,2.09,1.49
TCGAGTAGGTTAGTCGGGGCATTCTGCCAACATA,0.157,-0.242,-0.393,0.374,-0.128,0.983,-0.375,2.15,0.287
